Reference: PubChem BioAssay AID1445 (SRMLSC, 2008)
In all, about 220,000 compounds went through this assay and about 910 (0.41%) were called active.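 The calls were made as follows: active = primary inhibition above the hit cutoff, then over 50% inhibition at one or more dose response concentrations (cut at about 23% in these data, passing the limit was not always enough); inconclusive = conflicting primary data, or primary hits not chosen for dose response; inactive = low primary inhibition, or under 50% at every dose.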 For the sample, actives were picked, then their nearest neighbours and some compounds at random. Potency and affinity values are given separately.

Target: Aminopeptidase N (Plasmodium falciparum (isolate 3D7)) (UniProt O96935)
Sequence (O96935 whole entry, looked up): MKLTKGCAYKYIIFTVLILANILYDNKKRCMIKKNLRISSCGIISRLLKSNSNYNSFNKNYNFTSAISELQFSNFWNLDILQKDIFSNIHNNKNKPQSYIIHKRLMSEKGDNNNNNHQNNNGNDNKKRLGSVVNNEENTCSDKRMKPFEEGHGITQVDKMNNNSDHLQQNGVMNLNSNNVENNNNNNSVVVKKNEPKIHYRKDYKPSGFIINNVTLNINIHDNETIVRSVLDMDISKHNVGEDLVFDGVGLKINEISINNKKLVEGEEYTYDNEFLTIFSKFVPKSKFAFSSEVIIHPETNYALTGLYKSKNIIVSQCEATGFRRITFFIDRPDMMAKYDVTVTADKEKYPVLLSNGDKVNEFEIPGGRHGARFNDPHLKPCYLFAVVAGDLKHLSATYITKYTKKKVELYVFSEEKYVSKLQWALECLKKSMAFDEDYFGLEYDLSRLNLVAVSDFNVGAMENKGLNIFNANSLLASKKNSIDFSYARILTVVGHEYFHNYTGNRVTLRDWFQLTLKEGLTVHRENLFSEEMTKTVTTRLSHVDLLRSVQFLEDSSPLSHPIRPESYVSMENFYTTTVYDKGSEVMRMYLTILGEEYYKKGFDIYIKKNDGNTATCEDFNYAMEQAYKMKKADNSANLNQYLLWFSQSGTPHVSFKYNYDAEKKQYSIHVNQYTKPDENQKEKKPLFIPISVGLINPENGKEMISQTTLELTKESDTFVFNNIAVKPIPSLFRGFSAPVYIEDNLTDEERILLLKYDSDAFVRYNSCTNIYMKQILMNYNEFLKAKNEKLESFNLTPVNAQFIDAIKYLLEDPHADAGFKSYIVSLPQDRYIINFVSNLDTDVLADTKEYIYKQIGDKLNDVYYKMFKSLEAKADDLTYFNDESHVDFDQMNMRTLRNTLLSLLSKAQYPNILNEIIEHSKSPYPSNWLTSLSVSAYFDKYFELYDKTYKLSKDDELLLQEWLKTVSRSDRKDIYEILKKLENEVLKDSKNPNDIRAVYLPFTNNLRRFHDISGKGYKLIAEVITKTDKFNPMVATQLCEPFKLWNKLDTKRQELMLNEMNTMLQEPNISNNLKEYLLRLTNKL
Experiment: malaria alanyl aminopeptidase activity blockers – biochemical, fluorogenic H-Leu-NHMec substrate, 1536-well (AID 1445);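 also: plate controls were DMSO full reaction for no effect and no enzyme background for full effect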
Conditions: recombinant M1AAP, H-Leu-NHMec fluorogenic kinetic assay; at 30 µM, hits give high values unless noted

inhibition, inactive:
O=C1CCn2nc(-c3ccc(Cl)cc3)cc2N1 0.78%, O=C(CNC(=S)N(Cc1ccccc1)Cc1cccnc1)NCCc1ccccc1 -4.94%, Cc1cc(C)n(-c2ccc(Oc3ccccc3)c(S(=O)(=O)O)c2)n1 1.18%, Cc1ccc2c(c1)-c1c(cnn1CC(=O)N(Cc1ccco1)C1CCCCC1)CO2 4.81%, Cc1nc2ccccc2c2oc(C(=O)N3CCC(N4CCCCC4)CC3)cc12 -1.44%, CSc1ccc(S(=O)(=O)NC(C)c2ccccc2)cc1 (configuration not stated) -2.61%, O=C(Cn1cnc2c(nnn2Cc2ccccc2)c1=O)c1ccc(Cl)cc1 2.57%, CCCCn1c(NC(=O)c2ccc(Br)o2)c(S(=O)(=O)c2ccccc2)c2nc3ccccc3nc21 8.47%, COc1ccc(OC)c(C2=NOC(C(=O)NCc3ccccn3)C2)c1 (configuration not stated) -2.41%, Nc1nonc1-c1nc2ccccc2n1CC(=O)N/N=C\c1ccc(-c2ccc(Cl)cc2)o1 -0.3%, CC(C)COc1ccc(/C=C2/Sc3ccccc3C2=O)cc1 -0.23%, CC(/C=C1\SC(=S)N(C(C(=O)O)C(C)C)C1=O)=C\c1ccccc1 (configuration not stated) 14%, O=C(O)CCC(=O)NNC(=O)c1cccc(Cl)c1 8.54%, Cc1cccc(C)c1NS(=O)(=O)c1ccc(OCCNS(C)(=O)=O)cc1 -0.18%, COC(=O)C(C(C)=O)C1=C/C(=N\S(=O)(=O)c2ccc(C)cc2)c2ccccc2C1=O (configuration not stated) 12.9%, O=c1c2[nH]c3ccccc3c2ncn1CCN1CCCCC1 8.11%, CCO/N=C(/C)c1c(O)cc(C(C)(C)C)n(-c2ccccc2)c1=O 1.22%, CC(C)(C)NC(=O)NC(=O)CN1CCN(c2cccc(Cl)c2)CC1 -0.55%, C/C(=N/OCO/N=C(\C)c1ccccc1F)c1ccccc1F 1.08%, COc1cc(S(=O)(=O)NCc2cccnc2)c(OC)cc1Br -4.04%, O=C1CC(N(Cc2ccc3c(c2)OCO3)C(=O)Nc2ccc(F)cc2)C(=O)N1c1ccccc1 (configuration not stated) 20.8%, CC1(C)Cc2c(sc3c2c(N)nc(=S)n3Cc2ccc(Br)cc2)CO1 5.16%, O=C(NCc1ccco1)c1ccc(Br)c(S(=O)(=O)N2CCCCC2)c1 3.95%, O=C(O)CC/C(=C\c1ccc(Cl)c([N+](=O)[O-])c1)c1nc2ccccc2s1 15.7%, CC(=O)c1cccc(NC(=O)N2CCCC2C(=O)Nc2cccc(C)c2)c1 (configuration not stated) 1.86%, COc1ccc(C(=O)O/N=C(\N)Cc2ccc([N+](=O)[O-])cc2)c(OC)c1 5.06%, Cc1ccc(CNC(=O)C2CCCN(S(=O)(=O)c3cccnc3)C2)cc1 (configuration not stated) 13%, COc1ccc(NC(=O)C2OC3OC(C)(C)OC3C3OC(C)(C)OC23)cc1 (configuration not stated) 6.98%, Cc1noc(C)c1S(=O)(=O)N1CCCC(C(=O)N2CCN(C3CCCCC3)CC2)C1 (configuration not stated) 8.08%, C=C(C)c1cccc(C(C)(C)NC(=O)Nc2cc(C)ccn2)c1 14.8%, COc1cc(/C=C2\SC(=S)N(NS(=O)(=O)c3ccccc3)C2=O)cc(OC)c1OC 20%, Cc1ccccc1CS(=O)(=O)Cc1ccc(C(=O)NCc2ccccn2)o1 11.9%, Cc1ccc(OCCCNCCO)c(Br)c1 9.5%, CCOC(=O)C1=C(O)/C(=C/c2ccc(OCC(=O)O)c(OC)c2)SC1=Nc1ccc(OCC)cc1 13.2%, Cc1c(N=Cc2nc3ccccc3[nH]2)c(=O)n(-c2ccccc2)n1C 17.4%, N#C/C(=C\c1ccccc1OCc1ccc(C(=O)O)cc1)c1ccccc1 -6.55%, O=c1oc(-c2ccccc2NS(=O)(=O)c2ccccc2)nc2ccccc12 9.41%, NNC(=O)C1CC1c1ccccc1 (configuration not stated) -1.25%, COc1cc(/C=C2\SC(=S)N(NC(=O)c3cccnc3)C2=O)ccc1O 19.8%, CC(=O)NCc1cc(-c2nn(C)c(=O)c3ccccc23)ccc1C 12.1%, CCCCC1NC(C(=O)O)CS1 (configuration not stated) -4.57%, O=C(Nc1ccccc1)Oc1ccccc1N1CCOCC1 2.65%, COC(=O)C1=C(N)Oc2cc(C)n(CC3CCCO3)c(=O)c2C1c1ccc(Cl)cc1 (configuration not stated) 10.9%, Cc1ccc(CNC(=O)CSc2nc3ccsc3c(=O)n2Cc2ccccn2)cc1 15.8%, CCc1[nH]c(=O)c(C#N)c2c1CSC(C)(C)C2 10.3%, COc1ccc(CNC(=O)CCCN2C(=O)c3ccccc3C2=O)cc1 1.01%, COc1ccccc1NC(=O)c1cc([N+](=O)[O-])ccc1NCCN1C(=O)CCC1=O 10.1%, CCOc1cc(C2C3=C(CCCC3=O)N(C)C3=C2C(=O)CCC3)cc(Cl)c1O 18.7%, CCc1ccc(NC(=O)CSc2nc3n[nH]c(C)c3c(=N)n2-c2cccc(OC)c2)cc1 3.02%, CC(C)CSC1=NSC2=NC(=O)/C(=C\c3ccccc3)C(=N)N12 -10%, COc1ccc(Cl)cc1NC(=O)CNc1ccccc1CN(C)C1CCCCC1 10.4%, N#C/C(=N\Nc1ccccc1Cl)C(=O)c1ccccc1 12.7%, Cc1ccc(C2=Nc3ccc(Br)cc3C(c3ccncc3)=NN2)cc1 -0.32%, O=C(Nc1cc(S(=O)(=O)Nc2ccc(Cl)cc2)ccc1O)c1ccc(S(=O)(=O)N2CCCCCC2)cc1 0.01%, CCCN1C(=O)/C(=C/c2c(NCCCOC(C)C)nc3c(C)cccn3c2=O)SC1=S -6.67%, S=c1nc(-c2csc3c2CCCC3)[nH][nH]1 -7.04%, Clc1cccc(NC2=NCCC2)c1 0.77%, COc1ccc(N2CCN(Cc3nc4ccsc4c(=O)[nH]3)CC2)cc1 13.2%, CCO/C=C1/C(=O)N(c2ccc(OC)cc2)C(=O)c2ccccc21 4.8%, CC1CCN(S(=O)(=O)c2ccc(NC(=O)CCN3C(=O)c4ccccc4C3=O)cc2)CC1 4.02%, Cc1ccc(S(=O)(=O)Nc2nc3n(n2)C(c2ccc(Cl)cc2)CC(=O)N3)cc1 (configuration not stated) 4.26%, CN1CCc2c(sc(NC(=O)c3ccc(S(=O)(=O)N4CCc5ccccc54)cc3)c2C(N)=O)C1 5.03%, CN(CC(=O)N1CCCCCC1)S(=O)(=O)c1ccc(Br)s1 8.78%, O=C(O)C(Cc1ccccc1)N1C(=O)/C(=C/c2ccccc2)SC1=S (configuration not stated) 18.4%, COc1ccc(OCCC(=O)OCC(=O)Nc2cccc(Br)c2)cc1 2.82%, COc1ccc(CN(C)CC(=O)Nc2ccccc2-c2ccccc2)c(OC)c1 6.36%, CCCn1cc(S(=O)(=O)CC(=O)N2CCc3ccccc32)c2ccccc21 -2.1%, CS(=O)(=O)c1ccc(Cl)c(NC(=O)COC(=O)c2cccc(C#N)c2)c1 6.76%, CCCCCCCC[n+]1cccc2c3ccccc3ccc21 29.8%, Cc1ccc2nc(-c3ccc(NC(=O)COCC(=O)O)cc3)sc2c1 14.2%, Cc1c(C(c2ccc(O)cc2)c2c(C)n(C)n(-c3ccccc3)c2=O)c(=O)n(-c2ccccc2)n1C -4.97%, COc1cccc(-c2nnc(SCN3C(=O)c4ccccc4C3=O)n2C)c1 -1.36%, COC(=O)c1cccc(Nc2nc(-c3cccnc3)nc3ccccc23)c1 0.67%, CCn1ccnc1CN(C)Cc1nc(-c2cccc(Cl)c2)no1 -7.75%, COc1cc(OC)cc(C2C(C#N)=C(N)Oc3n[nH]c(-c4cccnc4)c32)c1 (configuration not stated) 14.9%, COc1cccc(-n2c(CN3CCN(Cc4ccccc4)CC3)nc3ccc([N+](=O)[O-])cc3c2=O)c1 4.64%, COc1cccc(CNc2cnc3ccccc3c2)c1O 2.44%, O=C(NNC(=O)c1cc(-c2ccccc2)nc2ccccc12)Nc1cccc(Cl)c1 6.82%, COC(=O)c1cc2c(ccn2-c2ccc(F)cc2)n1CC(=O)OC(C)C 1.89%, C=CCn1c(O)c(N=NC(=O)OCC)c2ccccc21 12.7%, COCCn1c(SCC(=O)NC(=O)NCc2ccccc2)nc2ccccc21 -0.93%, Cc1c(O)c(CN2CCCC2)cc2c1oc(=O)c1ccccc12 11.4%, COc1cccc(OC)c1C(=O)Nn1c(-c2cccc(C)c2)nc2ccccc2c1=O 6.13%, Cc1ccc2nc(CSc3nnc(Cc4cccs4)n3C3CCCCC3)cc(=O)n2c1 14.2%, COc1cccc(/C=N\NC(=O)Cn2nnc3ccccc32)c1O 1.18%, CC(=O)c1cccc(NC(=O)C2CC(=O)N(c3cccc(C)c3C)C2)c1 (configuration not stated) -2.91%, O=C(O)c1ccc(NS(=O)(=O)c2cc(Cl)ccc2Cl)cc1 5.33%, O=S(=O)(Nc1ccncc1Cl)c1cc(Cl)ccc1Cl 4.72%, CC1(C)NC(=O)N(CC(O)COc2cccc(F)c2)C1=O (configuration not stated) 7.39%, Cc1cc2oc(=O)cc(CN3CCC(C)CC3)c2cc1Cl 0.59%, O=C(N/N=C/c1cccnc1)c1ccccc1OCc1ccc(Cl)cc1 -4.49%, CCCC(=O)c1cn(CC(=O)OC)c2ccccc12 1.35%, O=C(Nc1ccc2c(c1)OCCO2)C1CCN(S(=O)(=O)c2ccc3c(c2)OCCO3)CC1 9.64%, CC12CNCC(C)(CN(C3(O)C(=O)Nc4ccc(Br)cc43)C1)C2=O (configuration not stated) -7.16%, CCOc1cc(C2C(C(=O)OC(C)C)=C(C)NC3=C2C(=O)CCC3)cc([N+](=O)[O-])c1O (configuration not stated) 21.4%

inhibition, active:
CCOC(=O)c1ccc(NC(=O)CSc2ncccn2)cc1 25.8%, Cc1cc(-c2nc3c4c5c(sc4[nH]c(=O)n3n2)CCC5)c(C)o1 27.1%
